BJeLR viability: BJeLR cell viability loss. AID 1554. BJeLR (HRASV12) viability, CellTiter-Glo ATP luminescence, 48 h. actives 0.17% (n = 300,000). inhibition, % (test concentration not listed); in the data active = inhibition above about 50%; inconclusive = no clear call, values can overlap the other calls
PrPC TRFRET: cell surface PrPC inhibition, primary TR-FRET screen | actives 0.43% (n = 370,000) | inhibition, % at 13.8 µM | AID 720596 | TR-FRET read-out | P04156; in the data active = inhibition above about 24%
MazF activator: activators of E. coli MazEF toxin-antitoxin RNase | activation, % at 20 µM | FAM/BHQ RNA-DNA oligo cleavage fluorescence, 5 h | actives 0.32% (n = 350,000); in the data active = activation above about 50%
Target sequence (P0AE70 whole entry, looked up): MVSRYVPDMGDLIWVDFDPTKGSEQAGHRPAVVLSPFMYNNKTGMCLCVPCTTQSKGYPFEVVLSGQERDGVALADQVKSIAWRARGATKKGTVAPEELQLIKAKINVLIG
VHR inh abs: inhibitors of human VHR1 phosphatase (DUSP3) | inhibition, % at 13.3 µM | actives 0.52% (n = 290,000) | P51452 | recombinant VHR phosphatase, pNPP absorbance; in the data active = inhibition above about 50%
Target sequence (P51452 whole entry, looked up): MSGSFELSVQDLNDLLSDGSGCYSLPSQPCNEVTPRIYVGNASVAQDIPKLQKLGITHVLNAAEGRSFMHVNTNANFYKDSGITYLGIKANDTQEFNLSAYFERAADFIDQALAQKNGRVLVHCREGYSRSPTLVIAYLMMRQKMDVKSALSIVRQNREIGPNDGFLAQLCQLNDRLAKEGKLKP
PfHsp40 rescue: restores yeast growth despite PfHsp40 toxicity. S. cerevisiae expressing PfHsp40, growth rescue, ATP luminescence. growth rescue, % at 12.5 µM. actives 0.68% (n = 340,000); in the data active = growth rescue above about 28%, passing the limit was not always enough; inconclusive = no clear call, values can overlap the other calls;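 note: yeast W303a lacking pdr1 and pdr3 grown in galactose medium; growth measured after three days at 30 °C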
PrP UTR inh: inhibition of PrP 5' UTR reporter expression; cell-based PrP 5' UTR mRNA reporter, plate reader; inhibition, % (concentration not given with the values); actives 0.35% (n = 340,000); in the data active = inhibition above about 52%
Of the large screens only hits and unclear results are named; the others gave an inactive call. Only some compounds are listed: those with a hit (about 2.1% of all), similar ones and a draw of the others.

Cc1ccc(-c2nn(C(C)(C)C)c3ncnc(NS(=O)(=O)c4ccc([N+](=O)[O-])cc4)c23)cc1	none
Oc1c(N=Nc2ccccn2)ccc2ccccc12	BJeLR viability 61, PfHsp40 rescue inconclusive
CN1Cc2cc(C(=O)c3cc(Cl)cc(CSc4ncccn4)c3O)cnc2NC1=O	VHR inh abs 56 (no result: PrPC TRFRET, MazF activator, PfHsp40 rescue, PrP UTR inh)
Cc1cc(C(=O)COC(=O)c2cc(O)c3ccccc3c2O)c(C)n1CC1CCCO1 (configuration not stated)	none (no result: BJeLR viability, PrPC TRFRET)
C[n+]1ccccc1/C=C1\Sc2ccccc2N1CCO	none
CC(C)(C)S(=O)N1Cc2cc(=O)n(Cc3ccccc3)cc2[C@H]1CCO (some centres not stated)	none (no result: BJeLR viability, VHR inh abs)
N#Cc1cc2ccccc2nc1SCC(=O)Nc1ccccc1N1CCOCC1	MazF activator 50.8
CCCc1c(-c2cccc(F)c2)ncn1Cc1ccccc1OC	none (no result: BJeLR viability, MazF activator, VHR inh abs, PfHsp40 rescue, PrP UTR inh)
O=C(NNc1ccc(O)cc1)c1ccc(Br)cc1	none
C/C(=N\Nc1ccc(Cl)c(C(=O)O)c1)c1ccccn1	none
O=c1c2ccccc2c(-c2ccc(O)cc2)nn1-c1cccc(C(F)(F)F)c1	PfHsp40 rescue 239.9
COc1ccc(CC(=O)OCC(=O)Nc2ccc3[nH]c(=O)[nH]c3c2)cc1OC	none (no result: BJeLR viability, VHR inh abs, PfHsp40 rescue, PrP UTR inh)
Cc1nn(-c2cccc(Cl)c2)c(Cl)c1/C=N/NC(=O)c1cccs1	VHR inh abs 54
Cc1cc2cc(C=C(C#N)C#N)c(Cl)nc2cc1C	MazF activator 53.2
O=C(Nc1nc(-c2ccccn2)cs1)c1ccc(Br)s1	PfHsp40 rescue 255
COc1ccc(C2(c3ccc(OC)cc3)NC(=O)N(CC(=O)Nc3cc(C)ccc3OC)C2=O)cc1	VHR inh abs 57
O=C(C[n+]1cc(Br)cc2ccccc21)c1ccccc1	PfHsp40 rescue 49
COc1cnn(-c2ccc(C)cc2)c(=O)c1SCc1ccccc1	none
COCCCNC(=O)C(C#N)c1nc2ccccc2nc1N1CCCC1 (configuration not stated)	MazF activator 739 (no result: VHR inh abs)
CC(=O)NC1=NN(C(C)=O)C(c2ccccc2)S1 (configuration not stated)	none
Cc1[nH]n(-c2ccc(Cl)cc2)c(=O)c1C(=O)c1ccccc1	PfHsp40 rescue 87
COc1cc2c(c(OC)c1OC)-c1ccc(O)cc1[C@@H](NC(C)=O)CC2	PrP UTR inh 68.0 (no result: VHR inh abs)
CCc1cccc(NC(=O)c2cnn(-c3ccccc3)c2C)c1	PfHsp40 rescue 37.6
CCN1CCN(c2nc3c(c(=O)[nH]c(=O)n3C)n2CCCSc2ncccn2)CC1	MazF activator 54
S=C1NC[C@H](Cc2ccccc2)N1CC1CCN(CCCC2CCCC2)CC1	none (no result: BJeLR viability, VHR inh abs)
CCNC(=O)NC(=O)C(C)N1C(=O)NC(c2ccccc2)(c2ccccc2)C1=O (configuration not stated)	VHR inh abs 55
COc1ccc2c(c1)OC[C@H]1[C@H]2N2C(=O)c3ccc(F)cc3NC(=O)[C@@]2(C)[C@H]1c1ccccc1	none (no result: BJeLR viability, VHR inh abs)
Cc1c(Cl)cccc1NC(=S)N(Cc1cccnc1)Cc1ccccc1Cl	PfHsp40 rescue 35
CC1(C)Cc2cccc(OCC(=O)N3CCN(c4cccc(C(F)(F)F)c4)CC3)c2O1	PfHsp40 rescue 41.0 (no result: VHR inh abs)
CCCCn1c(N)c(N(CCC(C)C)C(=O)c2ccccc2C)c(=O)[nH]c1=O	none
Nc1c(-c2cccs2)nc2ccccn12	none (no result: BJeLR viability, MazF activator, VHR inh abs, PfHsp40 rescue, PrP UTR inh)
Cc1ccc(S(=O)(=O)c2ccc([N+](=O)[O-])o2)cc1	PrPC TRFRET 82.5, PfHsp40 rescue 264.9 (no result: BJeLR viability, VHR inh abs)
COc1cc(NC(=O)Cn2c(=O)n(CC3CCCO3)c(=O)c3cc(OC)c(OC)cc32)cc(OC)c1 (configuration not stated)	none
NS(=O)(=O)OCC(Cc1ccccc1)N1C(=O)c2ccccc2C1=O (configuration not stated)	PfHsp40 rescue 75
CN(C)Cc1c(C(=O)N/N=C/c2cccc(OCc3ccc(F)cc3)c2)nnn1-c1nonc1N	MazF activator 99
O=C(O)c1cc(NN=C2c3ccccc3-c3ccccc32)ccc1Cl	PfHsp40 rescue 138
O=S1(=O)c2ccc(Br)cc2OC[C@@H](Cc2ccccc2)N1Cc1cn(Cc2ccccc2)nn1	none (no result: BJeLR viability, MazF activator, VHR inh abs, PfHsp40 rescue, PrP UTR inh)
CCN1C[C@@H]2[C@@H]3C(=O)N(Cc4ccccc4)C(=O)[C@@H]3[C@](CC)(C1=O)N2C(=O)c1ccc(C(C)(C)C)cc1	none (no result: BJeLR viability, VHR inh abs)
CCOc1ccc(OCC)c(NC(=O)C2CCCN(c3ncccn3)C2)c1 (configuration not stated)	none (no result: PrP UTR inh)
c1ccc(-c2ccc(OCCCn3cncn3)cc2)cc1	PfHsp40 rescue 269 (no result: BJeLR viability)
O=C(OC1CCCCC1)c1ccc(NC(=O)c2ccco2)cc1	PfHsp40 rescue inconclusive
O=C(O)c1ccc(/C=N/N2CCN(c3ccccc3)CC2)cc1	none
CC[n+]1c(C)sc2sc3ccccc3c21	none (no result: PrPC TRFRET, MazF activator, PfHsp40 rescue, PrP UTR inh)
COc1cc2c(cc1OC)C(c1cc(Br)ccc1F)N(C(=O)CCl)CC2 (configuration not stated)	BJeLR viability 57.9
COCCCNC(=O)c1ccccc1Oc1ccccc1	none
Cc1cc(/C=C\c2ccc3cc(N(C)C)ccc3[n+]2C)c(C)n1-c1ccccc1	PrP UTR inh 73 (no result: BJeLR viability, PrPC TRFRET, VHR inh abs)
O=S1(=O)[C@H]2C[C@@H]3C=C[C@@]2(CN1Cc1cccc(F)c1)O3	PfHsp40 rescue 65.7
Cc1ccc(CSc2ncnc3onc(C)c23)cc1	PfHsp40 rescue 69.8
C/C(=N\NC(=O)c1c[nH]c2ccccc12)c1ccccn1	none
CCOC(=O)C1CCN(C(=O)CCc2ccc(S(=O)(=O)NCC(C)C)cc2)CC1	none
CCc1ccc(OCc2n[nH]c(=S)n2Cc2ccccc2)cc1	PfHsp40 rescue 101
Cc1nc(SCC(=O)c2cccs2)c2oc3ccccc3c2n1	VHR inh abs 56
O=C(NC(Cc1c[nH]c2ccccc12)C(=O)NCCCN1CCOCC1)c1cccs1 (configuration not stated)	none
CCc1nc(SCC(=O)Nc2ccc3c(c2)OCCO3)c2oc3ccccc3c2n1	none
CCCCCCNC(=O)C(C#N)c1nc2ccccc2nc1N1CCOCC1 (configuration not stated)	MazF activator 577
CC(=O)N(C1=C(Cl)C(=O)c2ccccc2C1=O)C1CCCCC1	PfHsp40 rescue 147
CCOC(=O)C1=CC[C@@H](c2ccccc2C(F)(F)F)N(S(=O)(=O)c2ccc(C)cc2)[C@H]1c1ccc(C#N)cc1	none (no result: BJeLR viability, MazF activator, VHR inh abs, PfHsp40 rescue, PrP UTR inh)
Cc1cccc(Cl)c1NC(=O)N1CCCN(c2nc3ccc(Cl)cc3s2)CC1	none
Cc1c(C2(O)CCCCC2)[nH]c2cc(C(F)(F)F)ccc12	PfHsp40 rescue inconclusive (no result: BJeLR viability, VHR inh abs)
O=c1c(C(c2ccc(F)cc2)c2c(O)nc3n(c2=O)CCS3)c(O)nc2n1CCS2	MazF activator 289
CC(=O)NC(Cc1ccccc1F)C(=O)NC1CCN(S(=O)(=O)c2ccccc2)CC1 (configuration not stated)	none
O=C(NCCc1nc2ccccc2[nH]1)c1cccc(Br)c1	none

Assay outcomes as filed in PubChem.
